Source: PubChem BioAssay (NCATS)
Inconclusive results are not listed. The source made the active and inactive calls. The call rests on the fitted dose curve; in most records, active means well fitted inhibition curve with a large enough effect; inconclusive means small, poorly fitted or top-dose-only effect; inactive means no such curve, though single readings can be large or run the other way.

Assay: BET inhibitor-based combinations targeting novel dependencies in MECOM-rearranged (r) AML: SET-2 cell line (AID 2202231); further: nearly all actives have a fitted effect of over 35% in size
Details: SET-2 AML cells viability, CellTiter-Glo luminescence, 48 h; viability: active compounds read low, series mostly up to about 46 µM
Excerpt: Ecotropic viral insertion site 1 (EVI1) is located on chromosome 3q26.2 as part of the MECOM (MDS and EVI1 complex) locus. Under normal hematopoiesis, EVI1 is a regulator of hematopoietic stem cell maintenance and self-renewal and EVI1 levels decrease as the cells differentiate. In approximately 5-10% of de novo acute myeloid leukemia (AML) EVI1 is aberrantly expressed, including Chromosomal inv(3)(q21;q26.2) or t(3;3)(q21;q26.2) alterations (MECOM-r) that account for about 50% of AML with EVI1 overexpression 31. AMLs with high levels of EVI1 have a poor prognosis and an overall survival time averaging between 10-14 months. EVI1 overexpression confers resistance in leukemia cells, highlighting the need to develop new targeted therapies for EVI1 overexpressing AMLs.
Here, we performed an unbiased chemical drug screening by evaluating the single agent activity of a collection of 2,480 oncology-focused, approved and investigational drugs (NCATS Mechanism Interrogation Plates, MIPE v5.0) against a panel of seven AML cell lines. These included four MECOM-r cell-lines (AML-191, AML-194, UCSD-AML1 and HNT-34) and three non-MECOM-r AMLs (MV4-11, OCI-AML3 and SET-2). Exploiting the mechanistic redundancy built in the library, we identified target-level sensitivities in MECOM-r AML cells and relative activity as compared to other AML subtypes.
A collection of 2480 mechanistically annotated dugs (MIPE v5.0) was used to screen four 3q26.2 rearranged AML cell lines and three non-3q26.2 rearranged AML cell lines. This library purposely exploits redundancy by including multiple inhibitors of key onco-targets, while simultaneously encompassing mechanistic diversity, targeting more than 800 distinct mechanisms of action. Briefly, cells were seeded in 5 uL of growth media using a Multidrop Combi dispenser into 1536 well white polystyrene tissue culture treated plates (Corning) at a density of 500cells/well. For each cell-line, for each of the 2480 drugs in MIPE v5.0 library, an 11-point dose curve was generated via a 1536 pin-tool. Plates were incubated for 48 hr at standard incubator conditions, covered by a stainless steel gasketed lid to prevent evaporation. Cell viability was determined by luminescence based, Cell Titer Glo assay (Promega). In detail, 3 uL of Cell Titer Glo were added to each well and plates were incubated at room temperature for 15 min with a stainless-steel lid in place. Luminescence readings were taken using a Viewlux (PerkinElmer) with a 2 s exposure time per plate. Compound dose-response curves were normalized to DMSO and empty well controls on each plate. Quantitative drug activity data from dose-response curves was determined utilizing area Under the Curve (AUC) and Z-transformed AUC (Z-AUC, a mean-centering transformation applied to each individual cell-line screened).
Potency means the concentration at half of the fitted maximal effect.

SMILES	viability	Potency
CNNCc1ccc(C(=O)NC(C)C)cc1	112% (inactive)	
COc1ccc(-n2nc(C(N)=O)c3c2C(=O)N(c2ccc(N4CCCCC4=O)cc2)CC3)cc1	101% (inactive)	
CC[C@@]1(O)C(=O)OCc2c1cc1n(c2=O)Cc2cc3cc(O)ccc3nc2-1		0.0332 µM (active)
CC(N)C12CC3CC(CC(C3)C1)C2 (stereo not given)	106% (inactive)	
O=C(Nc1ccc(-c2ccnc(Nc3ccc(N4CCOCC4)cc3)n2)cc1)C1CCCN1 (stereo not given)		9.34 µM (active)
Nc1ccccc1NC(=O)c1ccc(CNc2nccc(-c3cccnc3)n2)cc1		1.66 µM (active)
COc1ncnc(NS(=O)(=O)c2ccc(N)cc2)c1OC	116% (inactive)	
CC(=O)NC(CS)C(=O)O (stereo not given)	104% (inactive)	
CC(C)C[C@H](CO)Nc1nc(S[C@@H](C)c2ccccc2)nc2nc(N)sc12		23.5 µM (active)
Cn1cc(-c2ccc3nnc(C(F)(F)c4ccc5ncccc5c4)n3n2)cn1	106% (inactive)	
COc1ccc(C2CNC(=O)C2)cc1OC1CCCC1 (stereo not given)	119% (inactive)	
O=C(NCCCNC(=O)c1ccc[nH]c1=O)c1cc(-c2ccccc2)on1		13.2 µM (active)
CO[C@@H]1COCC[C@@H]1N[C@@H]1CC[C@@](C(=O)N2CCc3ncc(C(F)(F)F)cc3C2)(C(C)C)C1	122% (inactive)	
COc1ccccc1[C@H](c1cccc2ccccc12)[C@@](C)(C#N)C(=O)N1CCC(c2cccc(C(F)(F)F)c2)CC1	110% (inactive)	
NS(=O)(=O)c1cc2c(cc1Cl)NC(C(Cl)Cl)NS2(=O)=O (stereo not given)	112% (inactive)	
C=C1[C@H](CO)[C@@H](O)C[C@@H]1n1cnc2c(=O)[nH]c(N)nc21	117% (inactive)	
CC(C)C[C@H](NC(=O)CNC(=O)c1cc(Cl)ccc1Cl)B1OC(=O)CC(CC(=O)O)(C(=O)O)O1 (stereo not given in full)		0.118 µM (active)
C=C1C[C@@]2(O)O[C@@]3(C[C@H]2C(C)C)[C@@H](C)CC[C@@H]13	112% (inactive)	
CC(C)(CO)[C@@H](O)C(=O)NCCC(=O)O	117% (inactive)	
CCCN1CCN(c2ccc(C(=O)NC3(C(=O)NCC#N)CCCCC3)cc2)CC1	102% (inactive)	

SMILES	viability	Potency
Cc1ccc(C(N)=O)cc1Nc1nccc(-c2cn(C(C)C)c3cnccc23)n1		7.42 µM (active)
CNC(=O)c1cc(Oc2ccc(NC(=O)Nc3cc(C(C)(C)C)nn3-c3ccc4ncccc4c3)c(F)c2)ccn1		18.6 µM (active)
COc1ccccc1N1CCN(CC(O)COc2cccc3ccccc23)CC1 (stereo not given)		13.2 µM (active)
CCc1c2c(nc3ccc(O)cc13)-c1cc3c(c(=O)n1C2)COC(=O)[C@]3(O)CC		0.0166 µM (active)
CCC1(C)CC(=O)NC1=O (stereo not given)	115% (inactive)	
COCCN1CCN(Cc2ccc(-c3n[nH]c4c3C(=O)c3c(NC(=O)NN5CCOCC5)cccc3-4)cc2)CC1		0.417 µM (active)
C[C@]12CCC(=O)C=C1CC[C@@H]1[C@@H]2[C@@H](O)C[C@@]2(C)[C@H]1CC[C@]2(O)C(=O)CO	113% (inactive)	
CCCCCCCCCCCCc1ccc(S(=O)(=O)Nc2nncs2)cc1	118% (inactive)	
CC(N[C@H]1CCCC[C@H]1NC(=O)c1ccc(Cl)cc1)c1cccc2ccccc12 (stereo not given in full)		26.3 µM (active)
CCCCN(CCCC)C(=O)CN1C[C@H](c2ccc3c(c2)OCO3)[C@@H](C(=O)O)[C@@H]1c1ccc(OC)cc1	107% (inactive)	
NC(=NCCCCCCN=C(N)N=C(N)Nc1ccc(Cl)cc1)N=C(N)Nc1ccc(Cl)cc1		26.3 µM (active)
CNC(=O)c1c(F)cccc1Nc1nc(Nc2cc3c(cc2OC)CCN3C(=O)CN(C)C)nc2[nH]ccc12		8.33 µM (active)
CCC(=O)O[C@]1(C(=O)SCF)[C@H](C)C[C@H]2[C@@H]3C[C@H](F)C4=CC(=O)C=C[C@]4(C)[C@@]3(F)[C@@H](O)C[C@@]21C	114% (inactive)	
O=C(CCl)Nc1cccc(NC2=NS(=O)(=O)c3ccccc32)c1		26.3 µM (active)
CCn1c(-c2nonc2N)nc2c(C#CC(C)(C)O)ncc(OC[C@H]3CCCNC3)c21	101% (inactive)	
COc1c(C)c2c(c(O)c1C/C=C(\C)CCC(=O)OCCN1CCOCC1)C(=O)OC2		1.32 µM (active)
NCc1ccc(OCCCc2sc(-c3ccc4c(c3)/C(=N/Nc3nc5ccccc5s3)CCC4)nc2C(=O)O)cc1		0.332 µM (active)
COc1ccc2cc([C@H](C)C(=O)O)ccc2c1	116% (inactive)	
O=C(CCCc1ccc2cccnc2n1)NCc1cc(-c2ccc(F)c(C(F)(F)F)c2)no1	106% (inactive)	
O=c1cc(N2CCOCC2)oc2c(-c3cccc4c3sc3ccccc34)cccc12		9.34 µM (active)
